Results: the supplement of paper PMC12494721
Structures can show the parent of a compound that is named as a salt.

Key:
Conditions in all cases: incubation time: 27 h, anaerobic, 37 °C;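 for the amine columns active = adjusted P below 0.05 in both replicates with a change the same way and a mean fold change under 0.8 or over 1.25; inactive = the rest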
[1] = test system: Clostridium sporogenes DSM 1664; assay: growth (OD595) fold change vs plate DMSO controls (fold change (ratio)); higher = more growth
Outline: (§1)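 Anaerobic 27 h, 37 °C mGAM 96-well cultures were shaken, then read for absorbance at 595 nm. Values were blank-subtracted and corrected for compound background using 20 µM compound solutions in water. A calibration factor of 5 converted them to OD. Growth is the fold change versus the median of plate DMSO controls. Fold changes above 1.5 were set to NA, and values are the mean of 2 biological replicates.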

Escherichia coli IAI1 [2] = assay: as above
Outline: as §1

[3] = test system: Klebsiella aerogenes DSM 30053; assay: as above
Outline: as §1

[4] = test system: Ruminococcus gnavus DSM 108212; assay: as above
Outline: as §1

[5] = test system: Klebsiella aerogenes DSM 30053; assay: fold change of Histamine concentration vs plate DMSO controls (fold change (ratio)); higher = more amine produced, active = hit call of the paper (significant change in both replicates, either direction)
Outline: (§2)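 Using LC–triple-quadrupole MS with dynamic MRM, amines were quantified against external calibration curves and corrected for drift within each batch. Samples were whole anaerobic mGAM cultures of four gut strains, grown 27 h at 37 °C from OD 0.1 before 1:1 dilution, extracted with cold acetonitrile/methanol containing 0.1% formic acid and centrifuged. Compounds were present at 20 µM final (sweeteners at 50 µM final). The numbers are fold changes versus plate DMSO controls, each the mean of 2 biological replicates.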

[6] = test system: Clostridium sporogenes DSM 1664; assay: fold change of Tryptamine concentration vs plate DMSO controls (fold change (ratio)); higher = more amine produced, active = hit call of the paper (significant change in both replicates, either direction)
Outline: as §2

[7] = test system: Ruminococcus gnavus DSM 108212; assay: as above
Outline: as §2

Escherichia coli IAI1 [8] = assay: fold change of Putrescine concentration vs plate DMSO controls (fold change (ratio)); higher = more amine produced, active = hit call of the paper (significant change in both replicates, either direction)
Outline: as §2

[9] = test system: Klebsiella aerogenes DSM 30053; assay: as above
Outline: as §2

Escherichia coli IAI1 [10] = assay: fold change of Cadaverine concentration vs plate DMSO controls (fold change (ratio)); higher = more amine produced, active = hit call of the paper (significant change in both replicates, either direction)
Outline: as §2

[11] = test system: Klebsiella aerogenes DSM 30053; assay: as above
Outline: as §2

[12] = test system: Ruminococcus gnavus DSM 108212; assay: fold change of 2-Phenylethylamine concentration vs plate DMSO controls (fold change (ratio)); higher = more amine produced, active = hit call of the paper (significant change in both replicates, either direction)
Outline: as §2

Structure (SMILES)	growth [1]	growth (Escherichia coli IAI1 [2])	growth [3]	growth [4]	fold change of Histamine concentration [5]	fold change of Tryptamine concentration [6]	fold change of Tryptamine concentration [7]	fold change of Putrescine concentration (Escherichia coli IAI1 [8])	fold change of Putrescine concentration [9]	fold change of Cadaverine concentration (Escherichia coli IAI1 [10])	fold change of Cadaverine concentration [11]	fold change of 2-Phenylethylamine concentration [12]
CN1CCN(CC(=O)N2c3ccccc3C(=O)Nc3cccnc32)CC1 [Pirenzepine dihydrochloride] (20 µM)	1.06	1.02	0.992	1.03	1.1 (inactive)	1.02 (inactive)	0.993 (inactive)	1.01 (inactive)	1.08 (inactive)	0.99 (inactive)	1.04 (inactive)	0.916 (inactive)
COc1ccccc1OCC(O)COC(N)=O (stereo not drawn) [Methocarbamol] (20 µM)	1.03	1	1.03	1.12	1.06 (inactive)	1.02 (inactive)	0.963 (inactive)	0.998 (inactive)	1.01 (inactive)	0.986 (inactive)	0.987 (inactive)	0.95 (inactive)
CN(C)CCOC(=O)COc1ccc(Cl)cc1 [Meclofenoxate hydrochloride] (20 µM)	1.13	1.02	1.01	0.995	1.11 (inactive)	0.931 (inactive)	0.958 (inactive)	1 (inactive)	1.01 (inactive)	1.02 (inactive)	0.979 (inactive)	0.895 (inactive)
CC(=O)/N=c1/sc(S(N)(=O)=O)nn1C [Methazolamide] (20 µM)	1.08	1.07	1.01	0.848	0.962 (inactive)	1.02 (inactive)	1.07 (inactive)	0.979 (inactive)	0.981 (inactive)	0.958 (inactive)	0.996 (inactive)	1.12 (inactive)
CN(C)CCN(Cc1ccc(Cl)cc1)c1ccccn1 [Chloropyramine hydrochloride] (20 µM)	0.894	1.03	0.92	0.771	0.98 (inactive)	1.05 (inactive)	1.16 (inactive)	0.817 (inactive)	0.975 (inactive)	1.58 (active)	0.994 (inactive)	1.27 (inactive)
O=S(=O)(O)CCS [Coenzyme M] (20 µM)	0.917	1.06	1	1.01	1.12 (inactive)	1.02 (inactive)	0.951 (inactive)	1.03 (inactive)	1.01 (inactive)	0.979 (inactive)	0.986 (inactive)	0.902 (inactive)
C#CCN[C@@H]1CCc2ccccc21 [Rasagiline] (20 µM)	0.963	0.959	0.993	0.87	1.02 (inactive)	1.03 (inactive)	1.02 (inactive)	0.965 (inactive)	0.981 (inactive)	1.02 (inactive)	0.974 (inactive)	1.03 (inactive)
CC(N)C12CC3CC(CC(C3)C1)C2 (stereo not drawn) [Rimantadine hydrochloride] (20 µM)	0.858	0.975	0.955	0.786	1.01 (inactive)	0.984 (inactive)	1 (inactive)	0.947 (inactive)	1.01 (inactive)	1.01 (inactive)	0.994 (inactive)	0.987 (inactive)
CN[C@H]1CC[C@@H](c2ccc(Cl)c(Cl)c2)c2ccccc21 [Sertraline] (20 µM)	1.13	1.01	1.02	0.975	0.995 (inactive)	1.01 (inactive)	0.902 (inactive)	1.03 (inactive)	1 (inactive)	1.1 (inactive)	0.996 (inactive)	1.02 (inactive)
CO[C@@]1(NC(=O)Cc2cccs2)C(=O)N2C(C(=O)O)=C(COC(N)=O)CS[C@@H]21 [Cefoxitin sodium salt] (20 µM)	0	0.00646	1.45	0	1.21 (inactive)	0.0449 (active)	0.0768 (active)	0.153 (active)	1.09 (inactive)	0.623 (active)	1.11 (inactive)	0.0566 (active)
CCCCC1(COC(=O)CCC(=O)O)C(=O)N(c2ccccc2)N(c2ccccc2)C1=O [Suxibuzone] (20 µM)	0.913	1.04	1.06	1.12	0.877 (inactive)	1.07 (inactive)	0.929 (inactive)	0.993 (inactive)	0.987 (inactive)	0.957 (inactive)	1 (inactive)	0.906 (inactive)
O=C1[C@@H]2[C@H]3CC[C@H](C3)[C@@H]2C(=O)N1CCCCN1CCN(c2ncccn2)CC1 [Tandospirone] (20 µM)	0.973	1.04	1.03	1.06	0.981 (inactive)	0.992 (inactive)	1.01 (inactive)	0.989 (inactive)	0.995 (inactive)	1 (inactive)	0.997 (inactive)	1.06 (inactive)
COc1ccc([C@@H]2CC(=O)c3c(O)cc(O[C@@H]4O[C@H](CO[C@@H]5O[C@@H](C)[C@H](O)[C@@H](O)[C@H]5O)[C@@H](O)[C@H](O)[C@H]4O)cc3O2)cc1O [Hesperidin] (20 µM)	1.12	1.05	1.06	0.984	0.921 (inactive)	1.26 (active)	1.01 (inactive)	1.01 (inactive)	0.934 (inactive)	0.986 (inactive)	1.02 (inactive)	0.982 (inactive)
CCC(C)(C)c1ccc(CC(C)CN2C[C@@H](C)O[C@@H](C)C2)cc1 (stereo partly drawn) [Amorolfine hydrochloride] (20 µM)	1.07	0.995	1.01	0.849	1.01 (inactive)	0.989 (inactive)	0.868 (inactive)	1.03 (inactive)	1 (inactive)	1.02 (inactive)	0.997 (inactive)	0.88 (inactive)
COC(=O)[C@H](Cc1ccccc1)NC(=O)[C@H](CC(=O)O)NCCCc1ccc(OC)c(O)c1 [Advantame] (50 µM)	0.941	0.94	0.999	0.968	1 (inactive)	0.973 (inactive)	0.899 (inactive)	0.932 (inactive)	1.02 (inactive)	1.04 (inactive)	0.996 (inactive)	0.9 (inactive)
O=C1c2ccccc2S(=O)(=O)N1CCCCN1CCN(c2ncccn2)CC1 [Ipsapirone] (20 µM)	1	0.977	0.973	0.939	0.94 (inactive)	1.04 (inactive)	0.997 (inactive)	0.992 (inactive)	0.997 (inactive)	1.02 (inactive)	1 (inactive)	1.01 (inactive)
COc1ccc2cc([C@@H](C)C(=O)O)ccc2c1 [(R) Naproxen sodium salt] (20 µM)	0.979	1.08	1.07	0.811	1.03 (inactive)	1.07 (inactive)	1.05 (inactive)	0.951 (inactive)	0.974 (inactive)	0.956 (inactive)	1 (inactive)	1.11 (inactive)
CN(C)CCOC(c1ccccc1)c1ccccc1 [Diphenhydramine hydrochloride] (20 µM)	0.881	0.994	0.974	1.25	1 (inactive)	1.05 (inactive)	0.945 (inactive)	0.962 (inactive)	0.996 (inactive)	0.98 (inactive)	0.985 (inactive)	0.914 (inactive)
N[C@@H]1CCCCN(c2c(F)cc3c(=O)c(C(=O)O)cn(C4CC4)c3c2Cl)C1 [Besifloxacin hydrochloride] (20 µM)	0.0111	0.0312	0.191	0.266	0.189 (active)	0.0464 (active)	0.149 (active)	0.814 (inactive)	1.08 (inactive)	0.267 (active)	0.988 (inactive)	0.166 (active)
Oc1c(Cl)cc(Cl)cc1Sc1cc(Cl)cc(Cl)c1O [Bithionol] (20 µM)	0	0.881	1.01	0.0806	1.05 (inactive)	0.0165 (active)	0.101 (active)	1.26 (active)	1.02 (inactive)	1.51 (active)	1.01 (inactive)	0.0838 (active)
Nc1nc(=S)c2ncn([C@@H]3O[C@H](CO)[C@@H](O)[C@H]3O)c2[nH]1 [Thioguanosine] (20 µM)	0.927	0.951	1.03	0.773	0.953 (inactive)	0.981 (inactive)	0.955 (inactive)	0.479 (inactive)	1.01 (inactive)	0.903 (inactive)	1.03 (inactive)	0.925 (inactive)
CC(=O)Oc1ccccc1C(=O)Nc1ncc([N+](=O)[O-])s1 [Nitazoxanide] (20 µM)	0.00234	0.925	0.915	0.11	0.982 (inactive)	0.0219 (active)	0.045 (active)	1.02 (inactive)	0.982 (inactive)	1.25 (inactive)	1.01 (inactive)	0.0405 (active)
CN(C)c1ccc2nc3ccc(=[N+](C)C)cc-3sc2c1 [Methylene blue] (20 µM)	0.774	0.466	0.42	0.00745	0.942 (inactive)	0.998 (inactive)	1.02 (inactive)	0.965 (inactive)	0.928 (inactive)	0.941 (inactive)	0.989 (inactive)	1.09 (inactive)
CN(C)CCC=C1c2ccccc2COc2ccccc21 [Doxepin hydrochloride] (20 µM)	1.04	0.995	0.978	0.833	0.999 (inactive)	0.959 (inactive)	0.977 (inactive)	1.03 (inactive)	1 (inactive)	0.919 (inactive)	1 (inactive)	0.921 (inactive)
